Measured values taken from PubChem BioAssay (NCI).
About 83,000 compounds went through this panel and 20% of them were active in at least one assay; those are over-represented in the sample as a whole.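 Single-dose data. Exposure time 48 hours. Values below 10 considered active.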 A number with no mark means an inactive call. The source made the active and inactive calls.

These compounds were tested on HL-60(TB) leukemia (assay: NCI-60 one-dose screen, 48 h (100 = growth as untreated, 0 = no growth, -100 = all killed)). Settings: 10 µM unless noted.

Q: With `CCOC(=O)c1cn2ncnc(Oc3ccc(NC(=O)NCCN(C)C)c(Cl)c3)c2c1C` as the compound, how does the growth read?
A: 98.6%

Q: With `COc1cc2nccc(Oc3ccc(NC(=O)C4(C(=O)Nc5ccc(F)cc5)CC4)cc3)c2cc1Oc1ccc(N)cn1` as the compound, how does the growth read?
A: 22.9%

Q: `COc1ccc(C(=O)COc2cccc(/C=C3\CSc4ccc(Cl)cc4C3=O)c2)cc1` was tested. Which growth did it give?
A: 81.8%

Q: Which growth does the source give for `O=C(Cc1cccc2ccccc12)N/N=C/c1ccc2c(c1)CCC2` here?
A: 68.3%

Q: With `C=CC1=NC(C)(C)CC(C)O1` (stereo not given) as the compound, how does the growth read?
A: 96.7%

Q: For `COC(=O)CC[C@@H](C)[C@H]1CC[C@H]2[C@@H]3CC[C@@H]4C[C@H](O)CC[C@]4(C)[C@H]3C[C@H](O)[C@]12C`, which growth is on record?
A: 96.9%

Q: With `NC(=S)N/N=C/c1ccc(Cl)s1` as the compound, how does the growth read?
A: 102%

Q: With `CC/C=C\CCC/C=C1/C(=O)C=C[C@@H]1C/C=C\CCCC(=O)O` as the compound, how does the growth read?
A: 10.9%

Q: How did the growth turn out when `N#Cc1ccc(O)c(C2=NCC(c3ccccc3)O2)c1` (stereo not given) was run?
A: 14.5%

Q: With `Cc1ccc(-c2ccc(Nc3ccccc3)nn2)cc1S(N)(=O)=O` as the compound, how does the growth read?
A: 86.7%

Q: `CCCCCCCCCCCCCCCCN(C(C)c1ccccc1)S(=O)(=O)c1ccc(OC)c(N)c1` (stereo not given) was tested. Which growth did it give?
A: 98.2%

Q: With `COc1ccc([C@H]2[C@H](C(=O)Nc3cccnc3)c3ccccc3C(=O)N2c2ccccc2)cc1` as the compound, how does the growth read?
A: 90.2%

Q: How did the growth turn out when `COc1ccc(C(=O)NC(=O)Nc2ccc3c(c2)NC(=O)/C3=C\c2[nH]c(C)c(C(=O)O)c2C)c(F)c1` was run?
A: 80.8%

Q: Which growth does the source give for `O=C(/C=C\c1cc(Br)ccc1O)/C=C/c1cc(Br)ccc1O` here?
A: -3.03% (active)

Q: `COc1cnc2c(c1)C(=O)c1c-2n(CCCN2CCCC2)c(=O)c2cc(F)ccc12` was tested. Which growth did it give?
A: -28.7% (active)

Q: For `O=Cc1cc2ccccc2nc1Nc1nccs1`, which growth is on record?
A: 99.5%

Q: How did the growth turn out when `CCOC(=O)c1c(C)c2c(n1Cc1ccccc1)CSCC2=O` was run?
A: 13.3% [100 µM]

Q: With `O=[P@@]1(c2ccccc2)O[C@H](COCc2ccccc2)[C@@H](OCc2ccccc2)[C@H](OCc2ccccc2)[C@H]1O` as the compound, how does the growth read?
A: 98.5%

Q: With `CCOC(=O)c1cnn(-c2ccc(S(N)(=O)=O)cc2)c1N` as the compound, how does the growth read?
A: 92.9%

Q: `CC(C)(C)c1ccc(C(O)CCCN2CCC(C(O)(c3ccccc3)c3ccccc3)CC2)cc1` (stereo not given) was tested. Which growth did it give?
A: -51.9% (active)

Q: `O=C(Cc1c(F)cccc1Cl)Nc1ccc(S(=O)(=O)Nc2ncccn2)cc1` was tested. Which growth did it give?
A: 120%

Q: How did the growth turn out when `CCC(C)C1NC(=O)c2nc(oc2-c2ccccc2)-c2csc(n2)-c2csc(n2)-c2nc(oc2C)-c2coc(n2)CNC(=O)C(C(C)CC)NC1=O` (stereo not given) was run?
A: -69.7% (active)

Q: How did the growth turn out when `COc1ccc(-c2cn[nH]c2-c2cc(OC)c(OC)c(OC)c2)cc1OCc1ccccc1` was run?
A: 20.4%

Q: Which growth does the source give for `Nc1n[nH]c2ccc([C@@H]3Nc4ccc5[nH]ncc5c4[C@H]4[C@H]5CCC(C5)[C@H]43)cc12` here?
A: -41.5% (active)

Q: With `O=C(CN1N=C(c2ccc(F)cc2)CCC1=O)Nc1nccs1` as the compound, how does the growth read?
A: 95.3%

Q: Which growth does the source give for `O=[N+]([O-])c1cc2c(ccc3occc32)o1` here?
A: 5.05% (active)

Q: Which growth does the source give for `CSc1nc2ncnc(SC)c2[nH]1` here?
A: 118%

Q: `COc1cc2oc(-c3cccc(C(=O)Nc4ccc(Cl)cc4)c3)cc(=O)c2c(O)c1OC` was tested. Which growth did it give?
A: 85.6%

Q: `COc1ccc(-n2cc(-c3ccc(Cl)c(Cl)c3)[nH]c2=O)cc1OC` was tested. Which growth did it give?
A: 179%

Q: How did the growth turn out when `O=C1/C(=C\c2c[nH]c3ccccc23)c2ccccc2N1c1c(Cl)cccc1Cl` was run?
A: -7.81% (active)

Q: With `N#Cc1ccc(-c2ccc(-c3cccs3)o2)cc1F` as the compound, how does the growth read?
A: 89.3%

Q: With `C=C(C)[C@@H]1CC[C@]2(C(=O)OC)CC[C@]3(C)[C@H](CC[C@@H]4[C@@](C)(CCc5nn[nH]n5)[C@H](C(=C)C)CC[C@]43C)[C@@H]12` as the compound, how does the growth read?
A: -11% [100 µM] (active)

Q: How did the growth turn out when `COc1cc(Cn2cc3c(c2)-c2onc(CO)c2CC3)cc(OC)c1OC` was run?
A: 77.5%

Q: Which growth does the source give for `Cc1cc(C(N)=O)cc(C)c1C(=O)OCCCl` here?
A: 106%

Q: How did the growth turn out when `COC(=O)N[C@@H](C)CNc1nccc(-c2cn(C(C)C)nc2-c2cc(Cl)cc(NS(C)(=O)=O)c2F)n1` was run?
A: 26.6%

Q: Which growth does the source give for `O=C(CCCCCCc1nc2ccc(Br)cc2[nH]1)NO` here?
A: 2.12% (active)

Q: Which growth does the source give for `N=S(=O)(NC(=O)c1ccc(Cl)cc1Cl)c1ccc(Br)s1` (stereo not given) here?
A: 96.8%

Q: For `O=c1oc2ccc(I)cc2c(=O)n1-c1ccc(F)cc1F`, which growth is on record?
A: -4.05% (active)

Q: How did the growth turn out when `COc1ccc(C(=O)COc2cccc(/C=C3\CSc4ccccc4C3=O)c2)cc1` was run?
A: -55.5% (active)

Q: With `NNC(=S)N/N=C/c1ccccn1` as the compound, how does the growth read?
A: 1% (active)
